TCR act: Activators of T cell receptors: qHTS campaign; primary human leukocytes, anti-CD3, IL-2 HTRF, 48 h; Potency, µM (highest dose often 9.22 µM), for the others: at the highest dose activation of IL-2 secretion, hits mostly activators; 330,000 tested, under 10 active; note: % of control where 0% means no effect
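Activity was scored as IL-2 release from primary human leukocytes given only a TCR signal (a-CD3 beads) plus compound for 48 hr. Detection used a two-antibody HTRF format read at 665nm.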
Chronic BCR inh: qHTS Assay to Find Inhibitors of Chronic Active B-Cell Receptor Signaling | ABC-DLBCL IkBa-CBG/CBR reporter, luminescence ratio, 4 h | actives 0.05% (n = 340,000) | Potency, µM (doses to about 46.1 µM), for the others: at the top dose activity change, negative = inhibition, hits mostly inhibitors; active = well fitted inhibition curve with a large enough effect in the signal ratio, with a control signal flat, not every such curve was filed as active; inconclusive = small, poorly fitted or top-dose-only effect, or effect the other way, or a change in a side signal; the % refers to the signal ratio;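 note: potency is the fitted concentration of half-maximal effect; plate controls were basal doxycycline-induced cells for no effect and cells given 10 µM MG132 for full effect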
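Cell line TMD8 (human ABC DLBCL), stably expressing tet-inducible CBG68-IkBa fusion and CBR; IMDM/0.5% FBS; cpd up to 46 uM; dox induction, 4 h, 37C/5% CO2; dual luminescence; green/red ratio; MG132 control.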
CCT chaperon mod: High-Throughput Screening for Modulators of Cytosolic Chaperonin Activity. purified chaperonin ATPase assay, HTRF ADP detection, 30 min. activity change, % (concentration not given with the values), hits read low. actives 0.3% (n = 360,000). AID 651819, 2012; in the data active = activity change below about -30%; note: % is set by controls: 0 for no effect and ±100 for the full control effect
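TRiC at 40 or 20 nM final (batch-dependent) in 30 mM Tris pH 7.4, 100 mM KCl, 5 mM MgCl2, 1 mM DTT, with compound at single 76 uM and 10 uM ATP, 30 min at 37 deg C. ADP detected by HTRF Transcreener, 665/615 ratio.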
Tb PFK inh-1: qHTS Assay to Find Inhibitors of T. brucei phosphofructokinase; T. brucei PFK, ADP-Glo luminescence; actives 0.17% (n = 330,000); Potency, µM (series often up to 57.5 µM), inactives show top-dose activity, negative = inhibition, hits mostly inhibitors; ATP-dependent 6-phosphofructokinase (Trypanosoma brucei brucei), O15648;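 note: potency is the fitted concentration of half-maximal effect; 0% = uninhibited 1x PFK enzyme wells and -100% = no-enzyme wells; nearly all actives have a fitted effect of over 60% in size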
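In TEA buffer at pH 8.0 with 5 mM MgCl2, enzyme (1.25 nM) converted F6P (0.5 mM) and ATP (0.1 mM) for 45 min at room temperature. ADP product was read by luciferase luminescence.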
ASM inhibitor: Inhibitors of Secretory Acid Sphingomyelinase (S-ASM): qHTS | placental ASM, HMU-PC fluorogenic substrate, 60 min | Potency, µM (top dose mostly 57.5 µM), without a hit: top-dose activity change, negative = inhibition, hits mostly inhibitors | actives 0.006% (n = 340,000); note: potency is the fitted concentration of half-maximal effect
Target sequence (P17405 47-631 limits assumed): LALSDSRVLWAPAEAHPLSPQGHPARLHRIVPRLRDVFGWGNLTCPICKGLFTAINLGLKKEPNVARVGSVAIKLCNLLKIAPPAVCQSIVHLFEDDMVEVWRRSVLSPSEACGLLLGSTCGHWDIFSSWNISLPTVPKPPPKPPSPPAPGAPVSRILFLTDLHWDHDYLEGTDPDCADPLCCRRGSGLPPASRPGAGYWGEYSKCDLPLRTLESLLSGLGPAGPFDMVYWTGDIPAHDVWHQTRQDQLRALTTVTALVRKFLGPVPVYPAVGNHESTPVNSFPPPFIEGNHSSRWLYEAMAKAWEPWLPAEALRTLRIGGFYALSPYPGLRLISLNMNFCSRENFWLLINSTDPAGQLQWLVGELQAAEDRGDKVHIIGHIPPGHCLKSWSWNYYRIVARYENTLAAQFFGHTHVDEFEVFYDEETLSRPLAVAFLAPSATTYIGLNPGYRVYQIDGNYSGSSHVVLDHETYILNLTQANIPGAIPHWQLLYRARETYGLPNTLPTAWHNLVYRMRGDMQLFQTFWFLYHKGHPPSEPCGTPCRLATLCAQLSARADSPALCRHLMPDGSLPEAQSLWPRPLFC
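qHTS format. ASM enzyme prepared from human placenta hydrolyses the fluorogenic substrate HMU-PC0 (9 uM final) over 60 min at 37 °C after a 10 min compound preincubation.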
Tb PFK KinaseGlo: Tb PFK orthogonal confirmatory assay using ATP depletion (Kinase-Glo Plus) as an alternative measure of Tb PFK activity: Hit Validation; actives 47% (n = 1,100); Tb PFK enzyme, ATP depletion, Kinase-Glo Plus luminescence; Potency, µM (highest dose often 57.5 µM), without a hit: top-dose inhibition; AID 504636, 2011; shares compounds with Tb PFK inh-1; calls by dose curve; note: potency is the fitted concentration of half-maximal effect; nearly all actives have a fitted effect of over 60% in size
Tb PFK inh-2: Inhibitors of T. brucei phosphofructokinase: Hit Validation | shares compounds with Tb PFK inh-1 | purified T. brucei PFK, ADP-Glo luminescence, 45 min | Potency, µM (titrated, usually from 57.5 µM), without a hit: at the highest dose activity change, negative = inhibition, hits mostly inhibitors | actives 41% (n = 1,100);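 note: potency is the fitted concentration of half-maximal effect; plate controls were full PFK enzyme control for no effect and no enzyme control for full effect; nearly all actives have a fitted effect of over 60% in size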
Numbers without * were called inactive; ? = inconclusive; / = no result given; [ ] = another dose, or the depositor's remark. Most compounds without a hit are left out; they make up all but 0.49% or so of the library. Unless noted, calls come from the whole dose curve; as a rule, active = well fitted curve in the direction sought with a large enough effect; inconclusive = small, poorly fitted or top-dose-only effect, or another doubt; inactive = no such curve, though single readings can be large; an effect the other way counts as inactive or inconclusive.

SMILES | TCR act | Chronic BCR inh | CCT chaperon mod | Tb PFK inh-1 | ASM inhibitor | Tb PFK KinaseGlo | Tb PFK inh-2
O=C(NCc1cccc(Cl)c1)c1ccc2c(c1)OCCO2 | / | -8.0% | -1.3 | 23.9µM* | -2.3% | 13.5µM* | 19µM*
CCn1cc(/C=N\NC(=O)Cc2ccc(Cl)cc2)cn1 | 4.2%[46.1 µM] | -3.7% | -0.6 | 19µM* | -0.9% | 7.57µM* | 15.1µM*
Cc1ccc(OC(=O)N(C)C[C@@H]2OCc3cnnn3CCCC(=O)N([C@@H](C)CO)C[C@@H]2C)cc1 | / | / | -2.8 | / | / | / | /
C/C(=N\NC(=O)C(C)Nc1cccc(Cl)c1)c1ccc([N+](=O)[O-])cc1 (stereo not drawn) | -3.3%[46.1 µM] | -2.5% | -0.1 | ? | -1.5% | ? | ?
O=C(Nc1ccc2c(c1)C(=O)NC2=O)c1ccccc1Cl | 2.7% | ? | -1.1 | ? | 5.5% | 12µM* | 13.5µM*
N#Cc1ccc(NC(=S)N2Cc3ccccc3-n3nncc3C2)cc1 | / | / | -2.1 | / | / | / | /
CC12CCC3C(CCC4(O)CC(O)CCC34C=NO)C1(O)CCC2C1=COC(=O)C1 (stereo not drawn) | -19.2% | / | -1.5 | / | 5.3% | / | /
O=C(NCc1ccccc1)Oc1cccc(Cl)c1 | 4.0%[46.1 µM] | ? | -4.8 | -14.1% | 0.9% | / | /
Cc1cc2c(N)cccc2nn1 | -0.5% | 14.1% | 1.6 | 7.57µM* | -3.5% | 6.1% | -1.8%
CC(=O)N1Cc2cnnn2-c2ccccc2C1C#N (stereo not drawn) | -2.4% | / | 0.1 | / | 6.8% | / | /
O=C(Nc1cccc(Cl)c1)c1cccc(N2C(=O)C3CC=CCC3C2=O)c1 (stereo not drawn) | -0.9% | -2.0% | 1.2 | 26.9µM* | -4.4% | 6.01µM* | 13.5µM*
CC1(C)C(=O)CCC2C1=CCC1C2CCC2(C)C(O)CCC12 (stereo not drawn) | 3.4% | / | 0.3 | / | -0.6% | / | /
CCC1(CCC(C)C)C(=O)NC(=O)N(c2ccccc2)C1=O (stereo not drawn) | / | / | 1.1 | / | / | / | /
CC(=O)Nc1ccccc1C(=O)OCC(=O)c1ccc2c(c1)OCCO2 | 7.3%[46.1 µM] | -2.3% | -1.8 | 8.9% | 3.2% | / | /
Cc1cc(C)c(C)c(C(O)(C(=O)O)c2ccccc2)c1 (stereo not drawn) | / | / | 1.0 | / | / | / | /
C=CCNc1oc(-c2cccc(Cl)c2)nc1C#N | 1.2% | ? | / | 26.9µM* | -1.6% | 16.9µM* | 30.1µM*
Fc1cccc(-c2ccc3c(c2)CN(C(=S)NCCc2ccccc2)Cc2cnnn2-3)c1 | / | / | -0.3 | / | / | / | /
c1ccc(-c2ccncc2)cc1 | 0.8% | 0.1% | -1.4 | 2.3% | 1.0% | / | /
CC1OC(OC2C=C3CCC4C(CCC5(C)C(c6ccc(=O)oc6)CCC45O)C3(C)CC2)C(O)C(OC2OC(CO)C(O)C(O)C2O)C1O (stereo not drawn) | -0.7% | / | 0.0 | / | 4.8% | / | /
O=C(NC(=S)N1CC1)c1ccccc1 | / | / | 1.4 | / | / | / | /
CCOC(=O)[C@]12Cc3cc(OC)ccc3[C@H]1N(C1CCCCC1)C(=O)c1ccccc12 | / | / | 1.3 | / | / | / | /
CC1=NOC(=O)/C1=C/c1ccc(N(C)C)cc1 | -5.3% | -1.1% | 1.1 | 15.1µM* | -3.0% | ? | 13.5µM*
Cc1c(Br)c([N+](=O)[O-])nn1CC(=O)Nc1ccc(CC#N)cc1 | / | ? | / | ? | / | ? | ?
O=c1c2ccccc2nc(/C=C\c2ccccc2F)n1-c1ccc(O)cc1 | / | -23.3% | / | / | / | / | /
CS(=O)(=O)N1CC(C(=O)NC2CCCC2)Oc2ccc(Cl)cc21 (stereo not drawn) | -15.2% | 4.1% | 2.1 | 19µM* | 1.9% | 9.53µM* | 23.9µM*
SMILES | TCR act | Chronic BCR inh | CCT chaperon mod | Tb PFK inh-1 | ASM inhibitor | Tb PFK KinaseGlo | Tb PFK inh-2
Nc1nnc(Cc2cccc(Br)c2)s1 | -8.8% | 4.9% | -1.6 | ? | 1.3% | 21.3µM* | 30.1µM*
COc1cc(-c2nnc(SCc3cc(=O)oc4cc(O)c(O)cc34)o2)cc(OC)c1OC | 3.2% | -11.3% | 0.2 | ? | -20.8% | 1.69µM* | 1.51µM*
O=C1NC(=O)C(C2CCCCCC2)C(=O)N1 | 2.9% | / | -1.1 | / | -1.6% | / | /
CN(Cc1cccc(-c2ccncc2)c1)C(=O)Oc1ccc([N+](=O)[O-])cc1 | / | / | 1.7 | / | / | / | /
c1cc(SSc2ccncc2)ccn1 | 4.1% | ? | -3.9 | 23.9µM* | 2.5% | 16.9µM* | ?
O=C(COC(=O)Cc1ccc(F)cc1)Nc1ccc2[nH]c(=O)[nH]c2c1 | -7.6% | -0.1% | -2.9 | ? | -2.6% | ? | ?
CC(CN1CCOCC1)C(C#N)(c1ccccc1)c1ccccc1 (stereo not drawn) | -0.5% | / | -0.2 | / | -1.5% | / | /
COc1ccc(-n2c(/C=C\c3ccccc3F)nc3ccccc3c2=O)c(OC)c1 | / | 0.5% | / | / | / | / | /
Cc1ccc(CC(=O)NNC(=O)c2ccncc2)cc1C | 1.6% | 3.5% | -2.7 | ? | 5.2% | 13.5µM* | 21.3µM*
O=C(Cc1ccccc1)NC(Cc1ccc(Cl)cc1)C(=O)O (stereo not drawn) | 8.1% | ? | -0.1 | 0.0% | 3.2% | / | /
COc1ccc(/C=N/NC(=O)Cc2ccc(Cl)cc2)cc1OC | -17.4% | ? | 0.3 | ? | -5.5% | ? | ?
CS(=O)(=O)N1CC(C(=O)NC2CC2)Oc2ccc(Cl)cc21 (stereo not drawn) | / | -4.0% | -7.0 | 21.3µM* | 2.8% | 13.5µM* | 23.9µM*
O=c1ccsn1Cc1ccccc1 | 7.1% | ? | -4.1 | 10.7µM* | 2.0% | 16.0% | 10.7µM*
Cc1ccc(OCC(=O)Nc2ccc3c(c2)CCC3)c([N+](=O)[O-])n1 | / | ? | -5.5 | 0.7% | -3.2% | / | /
Cc1c(Br)c([N+](=O)[O-])nn1CC(=O)Nc1cccc2nonc12 | -17.5% | 1.1% | 0.5 | 7.57µM* | 3.4% | 4.78µM* | 2.69µM*
O=C1c2ccccc2-c2cc3ccccc3cc21 | -9.1% | / | 0.6 | / | -14.8% | / | /
NNC(=O)CNc1cccc(Cl)c1 | 3.7% | -15.3% | 0.3 | 12µM* | 3.7% | 23.9µM* | 26.9µM*

Screens as filed in PubChem BioAssay.
